# Records with an inconclusive call do not appear. The source made the active and inactive calls. How the source made its calls, unless noted: active means hit-call score of the fitted dose curve at least 0.9, where 1 is the maximum; inconclusive means response in the unintended direction; inactive means score below 0.9.
# How the values were obtained:
# [1] = CCTE_Padilla_ZF_144hpf_TERATOSCORE: (Legacy) CCTE's 144 Hour Post-fertilization zebrafish Assay Teratoscore, Padilla Lab (AID 2283679; active means hit-call score of the fitted dose curve at least 0.9, where 1 is the maximum; inactive means score below 0.9;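 on AC50: zebrafish embryos with chorions exposed by immersion from 6-8 hpf to 5 dpf with daily renewal; teratogenicity score from eye scoring of death hatching and malformations at 144 hpf; higher score means more developmental defects relative to DMSO baseline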)
# Procedure, shortened: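 Larvae scored by eye at 144 hpf for death, hatching and malformations after a day in clean Hanks'. Before that, daily-renewed exposure at 80 uM (0.4% DMSO, 26C) from roughly 6-8 hpf through 5 dpf, 4 embryos per chemical.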
# [2] = read-out: ABC Transporter (ABCB11), ABCB11 (gene 8647); test: CLD_ABCB11_6hr: CellzDirect (CLD) Gene Expression Assay for ABC Transporter (ABCB11) at 6 hours (AID 2283675);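 further: hits raise ABCB11 mRNA level so AC50 marks induction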
# Procedure, shortened: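 Human primary hepatocytes (two donor preparations) given fresh chemical daily at multiple concentrations, vehicle 0.2% DMSO. ABCB11 mRNA induction measured 6 h after dosing by qNPA chemiluminescence versus DMSO; cytotoxicity annotated from morphology.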
# [3] = CLD_ACTIN_6hr: CellzDirect (CLD) Gene Expression Assay for Baseline Control (Actin) at 6 hours (AID 2283676);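 further: active means increased actin mRNA relative to DMSO vehicle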
# Procedure, shortened: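 Primary human hepatocytes dosed with fresh chemical solutions (vehicle 0.2% DMSO), harvested at 6 h. Actin mRNA quantified by quantitative nuclease protection assay with chemiluminescent read-out, as background control relative to DMSO.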
# [4] = read-out: Cytochrome P450 2B6 (Homo sapiens) (UniProt P20813); test: CLD_CYP2B6_6hr: CellzDirect (CLD) Gene Expression Assay for xenobiotic metabolism (CYP2B6) at 6 hours (AID 2283677);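 further: actives raise CYP2B6 transcript above DMSO baseline so AC50 marks an inducer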
# Description: (§1) CLD_6hr is a cell-based, multiplexed-readout assay that uses hepatocyte, a human liver primary cell, with measurements taken at 6 hours after chemical dosing in a 96-well plate.CLD_CYP2B6_6hr is one of 16 assay component(s) measured or calculated from the CLD_6hr assay. It is designed to make measurements of mRNA induction, a form of inducible reporter, as detected with chemiluminescence signals by Quantitative Nuclease Protection Assay (qNPA) technology.Data from the assay component CLD_CYP2B6_6hr was analyzed at the endpoint, CLD_CYP2B6_6hr, in the positive analysis fitting direction relative to DMSO as the negative control and baseline of activity. Using a type of inducible reporter, gain-of-signal activity can be used to understand changes in the reporter gene as they relate to the gene CYP2B6. Furthermore, this assay endpoint can be referred to as a primary readout. To generalize the intended target to other relatable targets, this assay endpoint is annotated to the cyp intended target family, where subfamily is xenobiotic metabolism.
# (§2) Human hepatocyte cultures were treated daily for two consecutive days with fresh dosing solutions containing appropriate concentrations of the 320 ToxCast chemicals (chemical identities were blinded to CellzDirect and other ToxCast collaborators), vehicle control (0.2% DMSO), and positive control inducers as summarized in Table 1. […] These replicate data, coupled with internal replicates designed within the blinded ToxCast chemical library, provided additional data to evaluate interindividual differences between hepatocyte preparations and their potential impact on chemical profiles.Cell morphology and integrity were evaluated using phase-contrast microscopy as an indicator of hepatocyte cell health (Tyson & Green, 1987). Cultures for each treatment group (i.e., media, vehicle [0.2% DMSO], positive control inducers [multiple concentrations], and the ToxCast chemicals [multiple concentrations]) were observed and cell morphology was assessed relative to vehicle control cultures at each harvest time point (0, 6, 24, or 48 h). […] Images were evaluated at the conclusion of the study to assess changes in cell integrity and account for the effects of chemical exposure on uncharacteristic changes in concentration-dependent gene expression profiles. […]
# [5] = read-out: Cytochrome P450 2C19 (Homo sapiens) (UniProt P33261); test: CLD_CYP2C19_6hr: CellzDirect (CLD) Gene Expression Assay for xenobiotic metabolism (CYP2C19) at 6 hours (AID 2283678)
# Procedure, shortened: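 Primary human hepatocytes from two donor preparations were dosed daily, with 0.2% DMSO as vehicle, and harvested 6 h after dosing. CYP2C19 mRNA induction was measured by qNPA chemiluminescence and fitted as gain of signal against DMSO.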
# [6] = read-out: Cytochrome P450 3A4 (Homo sapiens) (UniProt P08684); test: CLD_CYP3A4_6hr: CellzDirect (CLD) Gene Expression Assay for xenobiotic metabolism (CYP3A4) at 6 hours (AID 2283680)
# Description: as §1, with “plate.CLD_CYP3A4_6hr” for “plate.CLD_CYP2B6_6hr”, “CLD_CYP3A4_6hr” for “CLD_CYP2B6_6hr”, “CLD_CYP3A4_6hr,” for “CLD_CYP2B6_6hr,”, “CYP3A4.” for “CYP2B6.”
# as §2
# [7] = read-out: xenobiotic metabolism (CYP1A2), CYP1A2 (gene 1544); test: CLD_CYP1A2_24hr: CellzDirect (CLD) Gene Expression Assay for xenobiotic metabolism (CYP1A2) at 24 hours (AID 2283683)
# Description: CLD_24hr is a cell-based, multiplexed-readout assay that uses hepatocyte, a human liver primary cell, with measurements taken at 24 hours after chemical dosing in a 96-well plate.CLD_CYP1A2_24hr is one of 16 assay component(s) measured or calculated from the CLD_24hr assay. It is designed to make measurements of mRNA induction, a form of inducible reporter, as detected with chemiluminescence signals by Quantitative Nuclease Protection Assay (qNPA) technology.Data from the assay component CLD_CYP1A2_24hr was analyzed at the endpoint, CLD_CYP1A2_24hr, in the positive analysis fitting direction relative to DMSO as the negative control and baseline of activity. Using a type of inducible reporter, gain-of-signal activity can be used to understand changes in the reporter gene as they relate to the gene CYP1A2. Furthermore, this assay endpoint can be referred to as a primary readout. To generalize the intended target to other relatable targets, this assay endpoint is annotated to the cyp intended target family, where subfamily is xenobiotic metabolism.
# Human hepatocyte cultures were treated daily for two consecutive days with fresh dosing solutions containing appropriate concentrations of the 320 ToxCast chemicals (chemical identities were blinded to CellzDirect and other ToxCast collaborators), vehicle control (0.2% DMSO), and positive control inducers as summarized in Table 1. Due to the large number of treatment groups and chemicals examined, the ToxCast chemicals were divided into two groups (spanning two independent cultures of hepatocytes from separate donor preparations (Hu778: ToxCast plates 1 and 2; Hu776: ToxCast plates 3 and 4). Each preparation of human hepatocyte cultures was treated with respective vehicle control, medium only control, set of six positive controls/reference chemicals for the five hepatic receptor pathways, and a subset of eight of the ToxCast chemicals (indoxacarb, pyrithiobac-sodium, norflurazon, cyhalofop-butyl, methomyl, thiram, acetochlor, and propiconazole). These replicate data, coupled with internal replicates designed within the blinded ToxCast chemical library, provided additional data to evaluate interindividual differences between hepatocyte preparations and their potential impact on chemical profiles.Cell morphology and integrity were evaluated using phase-contrast microscopy as an indicator of hepatocyte cell health (Tyson & Green, 1987). Cultures for each treatment group (i.e., media, vehicle [0.2% DMSO], positive control inducers [multiple concentrations], and the ToxCast chemicals [multiple concentrations]) were observed and cell morphology was assessed relative to vehicle control cultures at each harvest time point (0, 6, 24, or 48 h). […] Images were evaluated at the conclusion of the study to assess changes in cell integrity and account for the effects of chemical exposure on uncharacteristic changes in concentration-dependent gene expression profiles. The results from these determinations of apparent cytotoxicity were annotated (yes/no) alongside the corresponding qNPA data for reference.At the conclusion of each treatment period, hepatocyte cultures (96-well) were washed with 1 volume of HBSS, lysed by addition of 25 ul ArrayPlate lysis buffer (HTG, Tucson, AZ), and 70 ul/well of Denaturation Oil, denatured by incubation at 95C for 10 min, and frozen at approximately -70C until analysis by nuclease protection assay (qNPA) (Roberts et al., 2007). […]
# [8] = read-out: ABC Transporter (ABCB1), ABCB1 (gene 5243); test: CLD_ABCB1_24hr: CellzDirect (CLD) Gene Expression Assay for ABC Transporter (ABCB1) at 24 hours (AID 2283684)
# Procedure, shortened: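 Primary human hepatocytes, two donor preparations, dosed daily with fresh solutions; vehicle 0.2% DMSO; harvested at 24 h. ABCB1 mRNA measured by quantitative nuclease protection assay (chemiluminescence); morphology-based cytotoxicity annotated.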
# [9] = read-out: Glyceraldehyde-3-phosphate dehydrogenase (Homo sapiens) (UniProt P04406); test: CLD_GAPDH_6hr: CellzDirect (CLD) Gene Expression Assay for Baseline Control (Glyceraldehyde 3-phosphate dehydrogenase) at 6 hours (AID 2283681);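 further: active means increased signal relative to DMSO vehicle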
# Description: CLD_6hr is a cell-based, multiplexed-readout assay that uses hepatocyte, a human liver primary cell, with measurements taken at 6 hours after chemical dosing in a 96-well plate.CLD_GAPDH_6hr is one of 16 assay component(s) measured or calculated from the CLD_6hr assay. It is designed to make measurements of mRNA induction, a form of inducible reporter, as detected with chemiluminescence signals by Quantitative Nuclease Protection Assay (qNPA) technology.Data from the assay component CLD_GAPDH_6hr was analyzed at the endpoint, CLD_GAPDH_6hr, in the positive analysis fitting direction relative to DMSO as the negative control and baseline of activity. Using a type of inducible reporter, gain-of-signal activity can be used to understand changes in the reporter gene as they relate to the gene GAPDH. Furthermore, this assay endpoint can be referred to as a secondary readout, because this assay has produced multiple assay endpoints where this one serves a background control function. To generalize the intended target to other relatable targets, this assay endpoint is annotated to the background measurement intended target family, where subfamily is baseline control.
# as §2
# Sequence of Glyceraldehyde-3-phosphate dehydrogenase (Homo sapiens) (P04406 whole entry, looked up): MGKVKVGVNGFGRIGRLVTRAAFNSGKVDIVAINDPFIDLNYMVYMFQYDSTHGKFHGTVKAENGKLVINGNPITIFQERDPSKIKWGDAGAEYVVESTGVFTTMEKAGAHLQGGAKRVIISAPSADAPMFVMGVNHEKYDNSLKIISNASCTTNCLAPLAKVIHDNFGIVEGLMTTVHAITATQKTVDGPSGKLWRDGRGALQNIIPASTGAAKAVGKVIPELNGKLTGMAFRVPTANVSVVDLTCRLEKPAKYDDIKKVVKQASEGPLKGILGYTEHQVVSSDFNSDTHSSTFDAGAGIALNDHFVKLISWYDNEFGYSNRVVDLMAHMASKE
# Sequence of Cytochrome P450 3A4 (Homo sapiens) (P08684 whole entry, looked up): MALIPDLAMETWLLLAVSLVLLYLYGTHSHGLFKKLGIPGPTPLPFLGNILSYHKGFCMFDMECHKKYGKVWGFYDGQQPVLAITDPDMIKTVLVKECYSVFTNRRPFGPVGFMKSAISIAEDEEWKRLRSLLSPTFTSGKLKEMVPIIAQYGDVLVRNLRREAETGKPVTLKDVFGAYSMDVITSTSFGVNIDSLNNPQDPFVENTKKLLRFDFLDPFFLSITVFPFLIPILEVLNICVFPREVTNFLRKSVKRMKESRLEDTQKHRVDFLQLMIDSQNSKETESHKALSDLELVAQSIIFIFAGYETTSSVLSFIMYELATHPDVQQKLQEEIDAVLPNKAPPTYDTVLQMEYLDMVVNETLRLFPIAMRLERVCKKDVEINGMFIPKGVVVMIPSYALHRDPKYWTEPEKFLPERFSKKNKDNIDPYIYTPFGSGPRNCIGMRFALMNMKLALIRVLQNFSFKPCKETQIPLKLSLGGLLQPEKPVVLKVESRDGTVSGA
# Sequence of Cytochrome P450 2C19 (Homo sapiens) (P33261 whole entry, looked up): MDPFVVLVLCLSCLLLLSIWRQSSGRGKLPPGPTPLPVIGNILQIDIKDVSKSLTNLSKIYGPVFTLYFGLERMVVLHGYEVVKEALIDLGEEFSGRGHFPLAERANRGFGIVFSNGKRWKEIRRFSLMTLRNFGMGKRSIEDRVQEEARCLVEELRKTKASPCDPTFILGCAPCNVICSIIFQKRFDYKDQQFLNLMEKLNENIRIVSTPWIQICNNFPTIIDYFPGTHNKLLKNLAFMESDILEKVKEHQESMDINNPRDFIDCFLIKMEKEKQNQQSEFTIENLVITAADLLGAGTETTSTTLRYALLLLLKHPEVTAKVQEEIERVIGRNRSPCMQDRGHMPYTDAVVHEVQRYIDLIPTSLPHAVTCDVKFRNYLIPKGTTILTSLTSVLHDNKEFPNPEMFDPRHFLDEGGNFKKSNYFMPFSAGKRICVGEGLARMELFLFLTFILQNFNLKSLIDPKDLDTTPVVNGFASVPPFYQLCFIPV
smiles,measurement,setting,value
CCOP(=S)(OCC)SCSC(C)(C)C,AC50,[1],56.3 µM (active)
O=C(NC(=O)c1cc(F)c(F)cc1Cl)Nc1cc(F)ccc1N1CCC(C(=O)O)CC1,AC50,[1],31 µM (active)
CCSC(=O)N(CC)C1CCCCC1,outcome,[2],inactive
same,outcome,[3],inactive
same,AC50,[4],3.97 µM (active)
same,outcome,[5],inactive
same,outcome,[1],inactive
same,outcome,[6],inactive
same,outcome,[7],inactive
same,outcome,[8],inactive
C[C@]12CCC(=O)C=C1CC[C@@H]1[C@@H]2CC[C@]2(C)C(=O)CC[C@@H]12,AC50,[1],31.8 µM (active)
CC(C)(O)C(=O)Nc1ccc([N+](=O)[O-])c(C(F)(F)F)c1,AC50,[1],31.4 µM (active)
CC(C)(c1ccccc1)c1ccc(O)cc1,AC50,[1],4.83 µM (active)
CCC(C)c1cc([N+](=O)[O-])cc([N+](=O)[O-])c1O (stereo unspecified),AC50,[1],0.167 µM (active)
CC1=C2C[C@H]3[C@@H](CC=C4C[C@@H](O)CC[C@@]43C)[C@@H]2CC[C@]12O[C@@H]1C[C@H](C)CN[C@H]1[C@H]2C,AC50,[1],0.115 µM (active)
NS(=O)(=O)C(F)(F)C(F)(F)C(F)(F)C(F)(F)C(F)(F)C(F)(F)C(F)(F)C(F)(F)F,AC50,[1],0.45 µM (active)
COS(=O)(=O)OC,outcome,[1],inactive
Cc1ccccc1CO[C@@H]1C[C@@]2(C(C)C)CC[C@]1(C)O2,outcome,[3],inactive
same,AC50,[1],73.1 µM (active)
same,outcome,[9],inactive
same,AC50,[7],16.5 µM (active)
same,outcome,[8],inactive
CCC(C)(CC)c1cc(NC(=O)c2c(OC)cccc2OC)on1,outcome,[2],inactive
same,outcome,[3],inactive
same,AC50,[4],0.116 µM (active)
same,AC50,[1],58.2 µM (active)
same,AC50,[6],0.0356 µM (active)
same,outcome,[9],inactive
same,AC50,[7],8.57 µM (active)
same,outcome,[8],inactive
Clc1ccc(C(c2ccccc2Cl)C(Cl)(Cl)Cl)cc1 (stereo unspecified),AC50,[1],16.1 µM (active)

# From PubChem BioAssay (EPA / NIEHS)
